Measurements reported in the supplement of paper PMC12340641.
Counter-ions that a name gives are not always drawn.

Target: IKZF1 (dCK*-IKZF1 fusion in HEK293FT) (UniProt Q13422)
Test: inhibition of IKZF1 HTRF signal (DMSO = 0%, pomalidomide 10 uM = 100%); higher = lower IKZF1 protein level
Details: compound concentration: 5 uM, overnight (~20 h)
Procedure, shortened: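 Values are percent inhibition of IKZF1 signal, normalised plate by plate against vehicle and a reference degrader. HEK293FT cells stably expressing an IKZF1 fusion were seeded at 2000 per well in 384-well plates and exposed to 5 μM compound in single wells overnight at 37 °C. After 30 min lysis at room temperature, lysates were incubated overnight with a commercial HTRF total-IKZF1 antibody kit, and the background-subtracted 665/620 nm time-resolved FRET ratio was read. On each plate, vehicle was set at 0% and the reference degrader at 100%.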

Chain of IKZF1 (dCK*-IKZF1 fusion in HEK293FT) (Q13422 whole entry, looked up, the tested form may be a part): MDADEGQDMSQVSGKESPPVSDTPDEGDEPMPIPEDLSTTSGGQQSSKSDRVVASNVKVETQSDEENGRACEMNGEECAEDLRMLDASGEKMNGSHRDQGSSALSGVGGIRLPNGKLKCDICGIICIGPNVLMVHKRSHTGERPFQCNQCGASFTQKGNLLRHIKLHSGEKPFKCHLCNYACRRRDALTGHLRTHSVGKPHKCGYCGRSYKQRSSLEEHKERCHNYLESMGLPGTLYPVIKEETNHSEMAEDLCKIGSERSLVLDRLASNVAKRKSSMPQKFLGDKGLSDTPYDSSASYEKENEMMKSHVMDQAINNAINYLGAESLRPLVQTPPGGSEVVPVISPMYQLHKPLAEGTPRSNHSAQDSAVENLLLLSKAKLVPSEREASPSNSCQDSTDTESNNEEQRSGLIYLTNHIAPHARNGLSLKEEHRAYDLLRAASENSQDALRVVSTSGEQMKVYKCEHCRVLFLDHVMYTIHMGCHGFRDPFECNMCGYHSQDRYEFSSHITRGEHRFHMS

Going from `CN1CCC(=C2c3ccccc3Sc3ccccc32)CC1` to `CN1C(=O)/C(=C2/C(=O)Nc3ccccc32)c2ccccc21` [Meisoindigo], the “inhibition of IKZF1 HTRF signal” value rises from -29.9% to -22.1%.

Going from `O=c1oc2c(O)c(O)cc3c(=O)oc4c(O)c(O)cc1c4c23` to `O=c1c(O)c(-c2ccc(O)c(O)c2)oc2cc(O)cc(O)c12` [quercetin], the “inhibition of IKZF1 HTRF signal” value falls from 5.6% to -26.2%.

Going from `CNC(=O)Nc1ccc(-c2nc(N3CC4CCC(C3)O4)c3cnn(C4CCC5(CC4)OCCO5)c3n2)cc1` to `CCCC(=O)C1CCN(c2ncnc3c2CN(C(=O)c2ccc(-c4ccccc4)cc2)CC3)CC1`, the “inhibition of IKZF1 HTRF signal” value falls from 70.5% to -10.8%.

Compared with `CC1(C)Oc2ccc(C#N)cc2[C@@H](N2CCCC2=O)[C@@H]1O.CC1(C)Oc2ccc(C#N)cc2[C@H](N2CCCC2=O)[C@H]1O` [levcromakalim], `COc1ccc2cc1Oc1ccc(cc1)C[C@H]1c3cc(c(OC)cc3CCN1C)Oc1c(OC)c(OC)cc3c1[C@H](C2)N(C)CC3` [Tetrandrine (Fanchinine)] is higher in “inhibition of IKZF1 HTRF signal” value: -32.9% for the first, 8.84% for the second.

First: COc1cc([C@@H]2c3cc4c(cc3C(O[C@@H]3O[C@@H]5CO[C@@H](c6cccs6)OC5[C@H](O)[C@H]3O)C3COC(=O)[C@@H]32)OCO4)cc(OC)c1O (stereo partly specified)
Second: NC1CC(O[C@H]2C[C@@]([C@@](C)=O)(O)CC3=C2C(O)=C5C(C(C4=CC=CC(OC)=C4C5=O)=O)=C3O)OC(C)C1O (stereo partly specified) [daunorubicin]
The “inhibition of IKZF1 HTRF signal” value of the first is lower: 16.8% for the first, 22% for the second.

Compared with `O=C1C=CC(=O)C2=C1C1c3ccccc3C2c2ccccc21`, `c1ccc(C2(c3ccccc3)CC2=C2NCCN2)cc1` [cibenzoline] is lower in “inhibition of IKZF1 HTRF signal” value: -32.2% for the first, -50% for the second.

Compared with `C/C(=N\NC(=S)N1CCC1)c1ccccn1`, `CN1CCN(CCCN2c3ccccc3Sc3ccc(C(F)(F)F)cc32)CC1` [Trifluoperazine  HCl] is higher in “inhibition of IKZF1 HTRF signal” value: -11.1% for the first, -1.13% for the second.

First: COc1cnc(NS(=O)(=O)c2ccc(N)cc2)nc1
Second: C[C@H](NCc1ccc(OCc2ccccc2F)cc1)C(N)=O [priralfinamide]
The “inhibition of IKZF1 HTRF signal” value of the first is lower: -36.1% for the first, -24% for the second.

Compared with `C[C@H]1O[C@@H](n2cc(F)c(=O)[nH]c2=O)[C@H](O)[C@@H]1O`, `NC(=O)Nc1sc(-c2ccc(F)cc2)cc1C(N)=O` is lower in “inhibition of IKZF1 HTRF signal” value: -24.1% for the first, -33.5% for the second.

Compared with `O=C1Nc2ccc(I)cc2/C1=C/c1cc(Br)c(O)c(Br)c1`, `O=C(/C=C/c1ccc(O)cc1)c1ccc(O)cc1O` [Isoliquiritigenin] is higher in “inhibition of IKZF1 HTRF signal” value: -34.2% for the first, -0.21% for the second.

Going from `COc1cc(/C=C/C(=O)CC(=O)/C=C/c2ccc(O)c(OC)c2)ccc1O` [Curcumin] to `C/C=C(/C(=C/C)c1ccc(O)cc1)c1ccc(O)cc1` [dienestrol], the “inhibition of IKZF1 HTRF signal” value falls from -0.83% to -24%.

Compared with `CCN(CC)c1ccc(C(=C2C=CC(=[N+](CC)CC)C=C2)c2ccccc2)cc1` [Brilliant Green], `COC(=O)Nc1nc2cc(C(=O)c3ccccc3)ccc2[nH]1` [Mebendazole] is lower in “inhibition of IKZF1 HTRF signal” value: 79.8% for the first, 9.13% for the second.

Going from `O=S(=O)(O)CCSSCCS(=O)(=O)O` to `CN(Cc1cnc2nc(N)nc(N)c2n1)c1ccc(C(=O)NC(CCC(=O)O)C(=O)O)cc1` (stereo unspecified) [Methotrexate], the “inhibition of IKZF1 HTRF signal” value falls from -1.7% to -46%.

Compared with `CCc1nc(N)nc(N)c1-c1ccc(Cl)cc1`, `Clc1ccc(CSC(Cn2ccnc2)c2ccc(Cl)cc2Cl)cc1` (stereo unspecified) [Sulconazole Nitrate] is lower in “inhibition of IKZF1 HTRF signal” value: 18% for the first, -32.3% for the second.

Compared with `CN(C)C(=O)C(CCN1CCC(O)(c2ccc(Cl)cc2)CC1)(c1ccccc1)c1ccccc1` [Loperamide HCl], `NC(=O)N/N=C/c1ccc(Oc2ccc(F)cc2)cc1` is lower in “inhibition of IKZF1 HTRF signal” value: 3.48% for the first, -35% for the second.

Compared with `CCOC(=O)C1=C(C)NC(C)=C(C(=O)OC)C1c1cccc(Cl)c1Cl` (stereo unspecified), `CCCCc1ccc2[nH]c(NC(=O)OC)nc2c1` [parbendazole] is lower in “inhibition of IKZF1 HTRF signal” value: 18% for the first, -10.3% for the second.

Compared with `CSCC1CN(/N=C/c2ccc([N+](=O)[O-])o2)C(=O)O1` (stereo unspecified) [Nifuratel], `CC[C@@]1(O)C(=O)OCc2c1cc1n(c2=O)Cc2cc3c(CN(C)C)c(O)ccc3nc2-1` [Topotecan (Hydrochloride)] is higher in “inhibition of IKZF1 HTRF signal” value: -39.4% for the first, 1.64% for the second.

First: CCC1(O)CC2CN(CCc3c([nH]c4ccccc34)[C@@](C(=O)OC)(c3cc4c(cc3OC)N(C=O)C3[C@]45CCN4CC=C[C@@](CC)([C@@H](OC(C)=O)[C@]3(O)C(=O)OC)[C@H]45)C2)C1 (stereo partly specified) [Vincristine sulfate]
Second: CCc1c2c(nc3ccc(OC(=O)N4CCC(N5CCCCC5)CC4)cc13)-c1cc3c(c(=O)n1C2)COC(=O)[C@]3(O)CC [Irinotecan HCl]
The “inhibition of IKZF1 HTRF signal” value of the first is lower: -23.3% for the first, -17.6% for the second.

Compared with `CCCCCCCC/C=C\CCCCCCCC(=O)NCCO` [oleoylethanolamide], `CCN(CC)CCCC(C)Nc1nc(C)cc(Nc2ccc3nc(C)cc(N)c3c2)n1` (stereo unspecified) is lower in “inhibition of IKZF1 HTRF signal” value: -34.1% for the first, -45.1% for the second.

Tested on: HEK293FT dCK*-only
Test: relative growth in counter assay (no AraC = 100%, AraC + DMSO = 0%); higher = more growth rescue independent of IKZF1
Details: compound concentration: 5 uM; AraC concentration: 0.3 uM; overnight pretreatment + 4 days AraC
Procedure, shortened: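 This counter assay used HEK293FT cells expressing only an engineered kinase construct, seeded at 300 per well in 384-well plates. Compound was added at 5 μM 2 h after seeding, and after overnight at 37 °C the cells received a nucleoside suicide substrate at 0.3 μM plus medium for 4 days. On day 5, nuclei stained with Hoechst 33342 were counted by imaging, and relative growth was normalised per plate; wells without suicide substrate were set at 100% and wells with substrate plus vehicle at 0%.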

Going from `CN1CCC(=C2c3ccccc3Sc3ccccc32)CC1` to `CN1C(=O)/C(=C2/C(=O)Nc3ccccc32)c2ccccc21` [Meisoindigo], the “relative growth in counter assay” value falls from -4.99% to -7.74%.

First: O=c1oc2c(O)c(O)cc3c(=O)oc4c(O)c(O)cc1c4c23
Second: O=c1c(O)c(-c2ccc(O)c(O)c2)oc2cc(O)cc(O)c12 [quercetin]
The “relative growth in counter assay” value of the first is higher: -6.38% for the first, -7.53% for the second.

First: CNC(=O)Nc1ccc(-c2nc(N3CC4CCC(C3)O4)c3cnn(C4CCC5(CC4)OCCO5)c3n2)cc1
Second: CCCC(=O)C1CCN(c2ncnc3c2CN(C(=O)c2ccc(-c4ccccc4)cc2)CC3)CC1
The “relative growth in counter assay” value of the first is lower: -32.9% for the first, 18% for the second.

Going from `CC1(C)Oc2ccc(C#N)cc2[C@@H](N2CCCC2=O)[C@@H]1O.CC1(C)Oc2ccc(C#N)cc2[C@H](N2CCCC2=O)[C@H]1O` [levcromakalim] to `COc1ccc2cc1Oc1ccc(cc1)C[C@H]1c3cc(c(OC)cc3CCN1C)Oc1c(OC)c(OC)cc3c1[C@H](C2)N(C)CC3` [Tetrandrine (Fanchinine)], the “relative growth in counter assay” value falls from 4.22% to -14.3%.

Going from `COc1cc([C@@H]2c3cc4c(cc3C(O[C@@H]3O[C@@H]5CO[C@@H](c6cccs6)OC5[C@H](O)[C@H]3O)C3COC(=O)[C@@H]32)OCO4)cc(OC)c1O` (stereo partly specified) to `NC1CC(O[C@H]2C[C@@]([C@@](C)=O)(O)CC3=C2C(O)=C5C(C(C4=CC=CC(OC)=C4C5=O)=O)=C3O)OC(C)C1O` (stereo partly specified) [daunorubicin], the “relative growth in counter assay” value falls from -34.5% to -35.4%.

Going from `O=C1C=CC(=O)C2=C1C1c3ccccc3C2c2ccccc21` to `c1ccc(C2(c3ccccc3)CC2=C2NCCN2)cc1` [cibenzoline], the “relative growth in counter assay” value rises from -0.91% to 0.23%.

Going from `C/C(=N\NC(=S)N1CCC1)c1ccccn1` to `CN1CCN(CCCN2c3ccccc3Sc3ccc(C(F)(F)F)cc32)CC1` [Trifluoperazine  HCl], the “relative growth in counter assay” value rises from -34.6% to 28.7%.

First: COc1cnc(NS(=O)(=O)c2ccc(N)cc2)nc1
Second: C[C@H](NCc1ccc(OCc2ccccc2F)cc1)C(N)=O [priralfinamide]
The “relative growth in counter assay” value of the first is lower: -10.1% for the first, -0.94% for the second.

First: C[C@H]1O[C@@H](n2cc(F)c(=O)[nH]c2=O)[C@H](O)[C@@H]1O
Second: NC(=O)Nc1sc(-c2ccc(F)cc2)cc1C(N)=O
The “relative growth in counter assay” value of the first is higher: -10.6% for the first, -26.8% for the second.

Going from `O=C1Nc2ccc(I)cc2/C1=C/c1cc(Br)c(O)c(Br)c1` to `O=C(/C=C/c1ccc(O)cc1)c1ccc(O)cc1O` [Isoliquiritigenin], the “relative growth in counter assay” value falls from 4.46% to -7.18%.

First: COc1cc(/C=C/C(=O)CC(=O)/C=C/c2ccc(O)c(OC)c2)ccc1O [Curcumin]
Second: C/C=C(/C(=C/C)c1ccc(O)cc1)c1ccc(O)cc1 [dienestrol]
The “relative growth in counter assay” value of the first is lower: -25.9% for the first, -2.14% for the second.

First: CCN(CC)c1ccc(C(=C2C=CC(=[N+](CC)CC)C=C2)c2ccccc2)cc1 [Brilliant Green]
Second: COC(=O)Nc1nc2cc(C(=O)c3ccccc3)ccc2[nH]1 [Mebendazole]
The “relative growth in counter assay” value of the first is lower: -35% for the first, -30.6% for the second.

Compared with `O=S(=O)(O)CCSSCCS(=O)(=O)O`, `CN(Cc1cnc2nc(N)nc(N)c2n1)c1ccc(C(=O)NC(CCC(=O)O)C(=O)O)cc1` (stereo unspecified) [Methotrexate] is lower in “relative growth in counter assay” value: -2.36% for the first, -30.3% for the second.

First: CCc1nc(N)nc(N)c1-c1ccc(Cl)cc1
Second: Clc1ccc(CSC(Cn2ccnc2)c2ccc(Cl)cc2Cl)cc1 (stereo unspecified) [Sulconazole Nitrate]
The “relative growth in counter assay” value of the first is higher: 3.95% for the first, -8.02% for the second.

Compared with `CN(C)C(=O)C(CCN1CCC(O)(c2ccc(Cl)cc2)CC1)(c1ccccc1)c1ccccc1` [Loperamide HCl], `NC(=O)N/N=C/c1ccc(Oc2ccc(F)cc2)cc1` is higher in “relative growth in counter assay” value: -7.07% for the first, 2.45% for the second.

Going from `CCOC(=O)C1=C(C)NC(C)=C(C(=O)OC)C1c1cccc(Cl)c1Cl` (stereo unspecified) to `CCCCc1ccc2[nH]c(NC(=O)OC)nc2c1` [parbendazole], the “relative growth in counter assay” value falls from -9.69% to -34.4%.

First: CSCC1CN(/N=C/c2ccc([N+](=O)[O-])o2)C(=O)O1 (stereo unspecified) [Nifuratel]
Second: CC[C@@]1(O)C(=O)OCc2c1cc1n(c2=O)Cc2cc3c(CN(C)C)c(O)ccc3nc2-1 [Topotecan (Hydrochloride)]
The “relative growth in counter assay” value of the first is higher: -3.74% for the first, -36.8% for the second.

First: CCC1(O)CC2CN(CCc3c([nH]c4ccccc34)[C@@](C(=O)OC)(c3cc4c(cc3OC)N(C=O)C3[C@]45CCN4CC=C[C@@](CC)([C@@H](OC(C)=O)[C@]3(O)C(=O)OC)[C@H]45)C2)C1 (stereo partly specified) [Vincristine sulfate]
Second: CCc1c2c(nc3ccc(OC(=O)N4CCC(N5CCCCC5)CC4)cc13)-c1cc3c(c(=O)n1C2)COC(=O)[C@]3(O)CC [Irinotecan HCl]
The “relative growth in counter assay” value of the first is higher: -33.7% for the first, -35.4% for the second.

Going from `CCCCCCCC/C=C\CCCCCCCC(=O)NCCO` [oleoylethanolamide] to `CCN(CC)CCCC(C)Nc1nc(C)cc(Nc2ccc3nc(C)cc(N)c3c2)n1` (stereo unspecified), the “relative growth in counter assay” value falls from 0.5% to -7.4%.
